According to PubChem BioAssay (NCI):
The panel holds about 83,000 compounds, 20% with a hit somewhere; the sample as a whole holds those more often.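 Activity criterion: percent growth below 10, measured after cells in 96-well plates were exposed to a single compound concentration for 48 hours.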 The source made the active and inactive calls.

The compounds below were run on SW-620 colon (assay: NCI-60 one-dose screen, 48 h (100 = growth as untreated, 0 = no growth, -100 = all killed)). Details: 10 µM unless noted.
In the case of `Cc1ccc(NC(=O)c2ccc(CN3CCN(C)CC3)c(C(F)(F)F)c2)cc1Oc1ccc(-c2[nH]nc3ncnc(N)c23)cc1`, the growth is reported as 24.3% (inactive).
With `COc1ccc([C@H]2c3[nH]c4ccccc4c3C[C@@H]3C(=O)N(C4CCN(Cc5ccccc5)CC4)CC(=O)N23)c(OC)c1` the growth was 79.9% (inactive).
In the case of `IP(CCCSc1n(Cc2ccc3ccccc3c2)c(-c2ccccc2)c(-c2ccccc2)[n+]1Cc1ccc2ccccc2c1)(c1ccccc1)(c1ccccc1)c1ccccc1`, the growth is reported as 45.7% (inactive).
For `O=C1NC(=O)c2c1c1c3ccccc3ccc1c1[nH]c3ccccc3c21`, the growth was 28.2% (inactive).
In the case of `COc1cc(/C=N/n2cnc3oc(-c4ccccc4)cc3c2=N)cc(CN2CCN(C)CC2)c1O`, the growth is reported as 101% (inactive).
In the case of `COC1=C(c2ccccc2)C(=O)C(OC)=C(c2ccccc2)C1=O`, the growth is reported as 98.8% (inactive).
`Cc1ccc(-c2csc(N/N=C/c3nc4ccccc4n3C3CC3)n2)cc1` was tested, and the growth was -72% (active).
With `CC(C)=CCc1c(O)c(CC=C(C)C)c2c(c1O)C(=O)C1=C[C@@H]3C[C@H]4C(C)(C)O[C@@](C/C=C(\C)C(=O)O)(C3=O)[C@@]14O2` the growth was -34.6% (active).
In the case of `CN1CCN(c2nc(-c3csc(-c4ccncc4)n3)cc3ccccc23)CC1`, the growth is reported as 74.2% (inactive).
For `CN1C(=O)N(C)C2C1NN=c1s/c(=C\c3ccccn3)c(=O)n12` (stereo not drawn), the growth was 99.3% (inactive).
With `CC(C)SC1=NC(=C(C(=N1)NC2=ClC=CC=C2)C#N)C3=CC=CC=C3` the growth was 50.5% (inactive).
With `CC(=O)NC(C)(C)C(=O)N[C@@H](C)C(=O)NC(C)(C)C(=O)N[C@@H](C)C(=O)NC(C)(C)C(=O)N[C@@H](C)C(=O)N[C@@H](CCC(N)=O)C(=O)NC(C)(C)C(=O)N[C@H](C(=O)NC(C)(C)C(=O)NCC(=O)N[C@@H](CC(C)C)C(=O)NC(C)(C)C(=O)N1CCC[C@H]1C(=O)N[C@H](C(=O)NC(C)(C)C(=O)NC(C)(C)C(=O)N[C@@H](CCC(N)=O)C(=O)N[C@@H](CCC(N)=O)C(=O)N[C@H](CO)CC1CCCCC1)C(C)C)C(C)C` the growth was 37.1% [5 µM] (inactive).
In the case of `Clc1ccc(-c2csc(N/N=C/c3nc4ccccc4n3C3CC3)n2)cc1`, the growth is reported as 107% (inactive).
For `O=C(NCCCNc1cc(-c2cn(-c3ccccc3)nc2-c2cccc(O)c2)ccn1)Nc1cc(C(F)(F)F)cc(C(F)(F)F)c1`, the growth was 94.2% (inactive).
With `COc1ccc(-c2ccc3c4c(cccc24)C(=O)N(N2C(=O)c4cccc5cccc(c45)C2=O)C3=O)cc1` the growth was 96.2% (inactive).
In the case of `Cc1cc(C(=O)Nc2ccc(SC#N)cc2)c(C)o1`, the growth is reported as 104% (inactive).
With `Oc1ccc(CSc2nnc(-c3cnccn3)o2)c2cccnc12` the growth was 12.9% (inactive).
`O=C(O)c1ccc(-n2cc(CNc3ccc(Cl)cc3)c(-c3ccc(F)cc3)n2)cc1` was tested, and the growth was 106% (inactive).
With `Cc1cn(-c2cc(NC(=O)c3cncc(C#Cc4cnc5ccc(OCCCS(C)(=O)=O)nn45)c3)cc(C(F)(F)F)c2)cn1` the growth was 8.59% (active).
For `N/C(=N\OC(=O)CSc1nc2ccccc2s1)c1ccc2ccccc2c1`, the growth was 100% (inactive).
With `Nc1nc(-c2cccc([N+](=O)[O-])c2)c(N=Nc2cccc(Cl)c2)s1` the growth was 52.4% (inactive).
With `CC[C@@](C)(NC(=O)C(C)(C)NC(=O)[C@@H](NC(=O)[C@@H]1CCCN1C(=O)C(C)(C)NC(=O)[C@H](CC(C)C)NC(=O)CNC(=O)C(C)(C)NC(=O)[C@@H](NC(=O)C(C)(C)NC(=O)[C@H](CCC(N)=O)NC(=O)[C@H](C)NC(=O)C(C)(C)NC(=O)[C@H](C)NC(=O)C(C)(C)NC(=O)[C@@H]1CCCN1C(=O)C(C)(C)NC(C)=O)C(C)C)C(C)C)C(=O)N[C@@H](CCC(N)=O)C(=O)N[C@@H](CCC(N)=O)C(=O)N[C@H](CO)Cc1ccccc1` the growth was 54.9% [4.25 µM] (inactive).
For `COc1ccc(-c2nn(-c3ccccc3)cc2/C=C/C(=O)c2ccc(NC(=O)CCCCCCC(=O)NO)cc2)cc1`, the growth was 111% (inactive).
For `Nc1ccc(-c2nnc(SCc3ccc(O)c4ncccc34)o2)cc1`, the growth was 5.51% (active).
With `O=C1Nc2ccc(Cl)cc2/C1=C/c1ccc(OCc2ccc(Br)cc2F)cc1` the growth was 97.8% (inactive).
`C=C1C(=O)O[C@@H]2/C=C(/C)C3=CC(=O)[C@@](C)(C[C@H](OC(=O)/C(C)=C\C)[C@@H]12)O3` was tested, and the growth was -28.7% (active).
With `O=C(CCCCCCN1CC(=O)N2[C@@H](c3cccc(Cl)c3)c3[nH]c4ccccc4c3C[C@H]2C1=O)NO` the growth was 26.3% (inactive).
In the case of `CS(=O)(=O)c1ccc(-c2nn(-c3ccccc3)cc2/C=N/NC(=O)c2ccncc2)cc1`, the growth is reported as 102% (inactive).
In the case of `CC(C)=CCc1c2c(c(O)c3c1O[C@]14C(=C[C@@H]5C[C@H]1C(C)(C)O[C@@]4(C/C=C(/C)C(=O)O)C5=O)C3=O)CC(O)C(C)(C)O2` (stereo partly drawn), the growth is reported as -44.8% (active).
With `C=C(C)C(=O)O[C@H]1C[C@@]2(C)OC(=CC2=O)/C(CO)=C\[C@H]2OC(=O)C(=C)[C@H]12` the growth was -61.3% (active).
With `COc1ccc(-c2nnc(SCc3ccc(O)c4ncccc34)o2)cc1` the growth was 17.7% (inactive).
In the case of `Nc1ccc(-c2nnc(SCc3ccc(O)c4ncccc34)n2-c2ccccc2)cc1`, the growth is reported as 19.2% (inactive).
With `CC(C)N=C(N/C(N)=N/c1nc2ccccc2s1)NC(C)C` the growth was 33.3% (inactive).
In the case of `CN1CCN(Cc2ccc(NC(=O)c3cncc(C#Cc4cnc5ccc(NC6CCOCC6)nn45)c3)cc2C(F)(F)F)CC1`, the growth is reported as -42.1% (active).
`COc1cc(/C=C/C(=O)c2ccc(NC(=O)CSc3nnc(-c4ccc5nc(-c6ccccc6)[nH]c5c4)o3)cc2)cc(OC)c1OC` was tested, and the growth was 98.8% (inactive).
For `CC(=O)c1ccc(NC(=O)COc2ccc(C3SCC(=O)N3c3ccc(Br)cc3)cc2)cc1` (stereo not drawn), the growth was 110% (inactive).
For `COc1ccc(Cn2cc3c(c2-c2ccccc2)CCCc2cnoc2-3)cc1`, the growth was 28.2% (inactive).
`O=C(CSc1ccc(-c2nc3ccccc3[nH]2)cn1)N1CCN(c2ccccc2F)CC1` was tested, and the growth was 106% (inactive).
